The supplement of paper PMC8007513
Where a name gives a salt, the structure may show the parent alone. ± gives the standard error. Out of some 1,300 compounds screened, about 75 (6%) showed an effect of 50% or more. For the sample, strong results were picked, then their nearest neighbours and some compounds at random.

System: Trichoderma virens ATCC 9645
Assay: growth yield (OD600) relative to untreated control; higher = less growth inhibition
Details: compound concentration: 100 uM
Procedure, shortened: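 For each 96-well plate, 100 μl aliquots were prepared with Trichoderma virens ATCC 9645 spores suspended at 15,000 spores ml^−1 in potato dextrose broth. The spores had been harvested from potato dextrose agar plates after 7 days. Library compounds were present at 100 μM final, some wells also receiving a biocide at 200 ng ml^−1, and plates were grown at 30 °C with OD600 read on a BioTek EL800 at 40 h and 72 h. Reported growth, relative to the control lacking both agents, is the mean of duplicate screens.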

Compound	growth yield (40 h) [%]	growth yield (72 h) [%]
CC(C)(O/N=C(\C(=O)N[C@@H]1C(=O)N2C(C(=O)[O-])=C(C[n+]3ccccc3)CS[C@H]12)c1csc(N)n1)C(=O)O [Ceftazidime pentahydrate]	102	102 ± 1.1
CC[C@]12CCCN3CCc4c(n(c5ccccc45)[C@@](O)(C(=O)OC)C1)[C@@H]32 [Vincamine]	97.37 ± 0.16	95.3 ± 1.4
CC(=O)OC[C@H]1O[C@@H]([S-])[C@H](OC(C)=O)[C@@H](OC(C)=O)[C@@H]1OC(C)=O.CCP(CC)CC.[Au+] [Auranofin]	25.6 ± 2.1	33 ± 2
CC(C)(C)CC(C)(C)c1ccc(OCCOCC[N+](C)(C)Cc2ccccc2)cc1 [Benzethonium chloride]	1.75 ± 0.16	1.78 ± 0.1
CN(C/C=C/C#CC(C)(C)C)Cc1cccc2ccccc12 [Terbinafine]	2.7 ± 0.16	2.52
Nc1ccc(C(=O)O)c(O)c1 [4-aminosalicylic acid]	93.1	89.36 ± 0.42
CN(C)CC/C=C1/c2ccccc2Sc2ccc(Cl)cc21 [Chlorprothixene hydrochloride]	70.5 ± 6.3	90.8 ± 2.7
CN(C)[C@@H]1C(O)=C(C(N)=O)C(=O)[C@@]2(O)C(O)=C3C(=O)c4c(O)ccc(Cl)c4[C@@H](O)[C@H]3C[C@@H]12 [Demeclocycline hydrochloride]	82.6 ± 3.2	85.1 ± 5.6
COc1ccc(C(Cl)=C(c2ccc(OC)cc2)c2ccc(OC)cc2)cc1 [Chlorotrianisene]	101 ± 2.7	96.7 ± 1.5
CCCCN(CCCC)CCCOC(=O)c1ccc(N)cc1 [Butacaine]	95.5 ± 4.9	98.5 ± 4.1
Clc1ccc(C(Cn2ccnc2)OCc2c(Cl)cccc2Cl)c(Cl)c1 (centres undefined) [Isoconazole]	2.06 ± 1.4	1.68 ± 1.1
CC[C@H]1OC(=O)[C@H](C)[C@@H](O[C@H]2C[C@@](C)(OC)[C@@H](O)[C@H](C)O2)[C@H](C)[C@@H](O[C@@H]2O[C@H](C)C[C@H](N(C)C)[C@H]2O)[C@](C)(O)C[C@@H](C)/C(=N\OCOCCOC)[C@H](C)[C@@H](O)[C@]1(C)O [Roxithromycin]	97.85 ± 0.64	96.7 ± 1.5
O=C(O)C[C@H](O)C[C@H](O)/C=C/c1c(C2CC2)nc2ccccc2c1-c1ccc(F)cc1 [Pitavastatin calcium]	4.13	2.94
CC[C@@H]([C@H](C)O)n1ncn(-c2ccc(N3CCN(c4ccc(OC[C@@H]5CO[C@@](Cn6cncn6)(c6ccc(F)cc6F)C5)cc4)CC3)cc2)c1=O [Posaconazole]	8.9 ± 8.9	5.77 ± 5.6
CC(C)NCC(O)c1cc(O)cc(O)c1 (centres undefined) [Metaproterenol sulfate, orciprenaline sulfate]	99.1 ± 1.6	99.95 ± 0.1
CN(C)CCn1nnnc1SCC1=C(C(=O)O)N2C(=O)[C@@H](NC(=O)Cc3csc(N)n3)[C@H]2SC1 [Cefotiam hydrochloride]	102 ± 1.4	102.2 ± 0.73
O=C1NCCN1CCN1CCC(c2cn(-c3ccc(F)cc3)c3ccc(Cl)cc23)CC1 [Sertindole]	34.5 ± 20	111 ± 2.4
